Test systems include NCI-H23 lung; NCI-H226 lung; HOP-62 NSCLC; NCI-H460 lung; HOP-92 NSCLC; NCI-H522 lung; A549/ATCC NSCLC; 786-0 renal; COLO 205 colon; DU-145 prostate; K-562 leukemia; MALME-3M melanoma; MDA-MB-231 breast; RXF 393 renal; SF-268 CNS; SF-295 CNS; SF-539 CNS; UACC-257 melanoma; M14 melanoma.
Test in all cases: NCI-60 one-dose screen, 48 h (100 = growth as untreated, 0 = no growth, -100 = all killed)
Holding throughout (settings): 10 µM unless noted

About 83,000 compounds went through this panel and 20% of them were active in at least one assay; those are over-represented in the sample as a whole.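 Percent growth is the endpoint: 0 to 100 indicates growth inhibition (40 means 60% inhibition), 0 means no net growth, and negative values indicate cell death.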 A number with no mark means an inactive call. Activity calls are given as the source filed them. The calls were made as follows: active = growth percent below 10; inactive = the rest.

As to `CCCn1c(=S)sc2c1nc(C)n1c(Nc3ccccc3)nnc21`, the growth is 26.6% with NCI-H23 lung; 66.9% in the assay with NCI-H226 lung; 75.5% in the assay on HOP-62 NSCLC; 45.3% in the assay with NCI-H460 lung; 48.9% with HOP-92 NSCLC; 12.4% in the assay on NCI-H522 lung. In addition, the growth was 66.1% in the assay with A549/ATCC NSCLC; 54.8% in the assay with 786-0 renal; 128% in the assay with COLO 205 colon; 109% in the assay with DU-145 prostate; 37.6% with K-562 leukemia; 65.4% with MALME-3M melanoma. For the same molecule, the growth was 84.5% in the assay with MDA-MB-231 breast; 29.3% in the assay with RXF 393 renal; 99.4% in the assay on SF-268 CNS; 51.7% with SF-295 CNS; 62.9% with SF-539 CNS; 75.3% in the assay on UACC-257 melanoma. The growth with M14 melanoma is 89.1%.

As to `O=C(Cn1nnc([N+](=O)[O-])n1)c1ccccc1`, the growth was 96.5% in the assay on NCI-H23 lung; 112% with NCI-H226 lung; 94.8% in the assay on HOP-62 NSCLC; 93.2% in the assay with NCI-H460 lung; 63.6% with HOP-92 NSCLC; 86.9% with NCI-H522 lung. Besides, the growth in the assay with A549/ATCC NSCLC is 87%; in the assay on 786-0 renal, 102%; in the assay with COLO 205 colon it was 100%; with DU-145 prostate it was 99.4%; with K-562 leukemia it was 83.3%; in the assay on MALME-3M melanoma it was 92.7%. The growth with MDA-MB-231 breast was 71.5%; in the assay with RXF 393 renal, 91.8%; in the assay with SF-268 CNS, 83.1%; in the assay on SF-295 CNS, 58%; in the assay on SF-539 CNS, 93.3%; with UACC-257 melanoma it was 90.9%. Moreover, the growth in the assay on M14 melanoma was 71.5%.

With `COc1ccc(C2CC(c3ccc4c(c3)OCO4)=Nc3c(N)ncnc3N2)cc1` (stereo not drawn), the growth is 107% in the assay with NCI-H23 lung; 100% with NCI-H226 lung; 88.6% with HOP-62 NSCLC; 111% in the assay with NCI-H460 lung; 62.4% in the assay on HOP-92 NSCLC; 108% with NCI-H522 lung. For the same molecule, the growth is 104% in the assay on A549/ATCC NSCLC; 102% in the assay with 786-0 renal; 100% in the assay on COLO 205 colon; 141% in the assay on DU-145 prostate; 99.6% in the assay with K-562 leukemia; 106% with MALME-3M melanoma. Further, the growth in the assay with MDA-MB-231 breast is 90.1%; with RXF 393 renal, 84.3%; in the assay on SF-268 CNS, 93.3%; with SF-295 CNS it was 168%; in the assay on SF-539 CNS, 110%; with UACC-257 melanoma, 107%.

Take `N#CCC1=NC(c2cccs2)=Nc2ccccc2S1`: the growth in the assay on NCI-H23 lung is 94.6%; with NCI-H226 lung it was 82.4%; in the assay with HOP-62 NSCLC, 89.6%; in the assay on NCI-H460 lung, 97.7%; with HOP-92 NSCLC, 71.7%; in the assay on NCI-H522 lung it was 57.4%. The growth in the assay on A549/ATCC NSCLC was 96%; in the assay with 786-0 renal it was 98.6%; in the assay with COLO 205 colon it was 107%; in the assay with DU-145 prostate, 109%; in the assay on K-562 leukemia it was 86.5%; in the assay on MALME-3M melanoma, 99%. The growth was 90.1% in the assay with MDA-MB-231 breast; 105% in the assay on RXF 393 renal; 94% in the assay with SF-268 CNS; 103% in the assay with SF-295 CNS; 101% in the assay with SF-539 CNS; 94.4% with UACC-257 melanoma. Besides, the growth in the assay on M14 melanoma is 94%.

For `N#Cc1c(-c2ccccc2)c(C#N)c2c(C#N)c(N)nn2c1N`, the growth with NCI-H23 lung is 72.2%; in the assay with NCI-H226 lung, 74%; in the assay with HOP-62 NSCLC, 40.2%; in the assay on NCI-H460 lung it was 19.7%; with HOP-92 NSCLC, 27.1%; in the assay with NCI-H522 lung it was 13.1%. Moreover, the growth is 38.7% in the assay on A549/ATCC NSCLC; 53.4% in the assay with 786-0 renal; 29.4% with COLO 205 colon; 78.6% with DU-145 prostate; 6.77% (active) with K-562 leukemia; 39.6% in the assay on MALME-3M melanoma. For the same molecule, the growth is 33.6% with MDA-MB-231 breast; 69.8% in the assay with RXF 393 renal; 56.3% in the assay with SF-268 CNS; 33.4% in the assay with SF-295 CNS; 37.2% in the assay with SF-539 CNS; 51.1% in the assay with UACC-257 melanoma. In the assay with M14 melanoma, the growth was 32.9%.

On to `O=C(/C=C/c1cccc(Cl)c1)c1cccc(OCCCCOc2cccc(C(=O)/C=C/c3cccc(Cl)c3)c2)c1`, for which the growth was 89.3% in the assay with NCI-H23 lung; 99.7% in the assay on NCI-H226 lung; 107% in the assay on HOP-62 NSCLC; 98.7% in the assay with NCI-H460 lung; 78.6% with HOP-92 NSCLC; 88.7% in the assay on NCI-H522 lung. Besides, the growth in the assay on A549/ATCC NSCLC is 85.4%; with 786-0 renal, 98.8%; in the assay on COLO 205 colon it was 76%; with DU-145 prostate it was 97.4%; in the assay on K-562 leukemia, 91.4%; in the assay with MALME-3M melanoma, 96.8%. The growth in the assay on MDA-MB-231 breast was 97.1%; in the assay on RXF 393 renal, 89.9%; in the assay with SF-268 CNS it was 96.6%; with SF-295 CNS it was 103%; in the assay with SF-539 CNS it was 96.6%; with UACC-257 melanoma, 89.7%. Moreover, in the assay on M14 melanoma, the growth is 85.5%.

These data come from PubChem BioAssay (NCI).
